# Experimental data as given in PubChem BioAssay.
# Records with an inconclusive call do not appear. Activity calls are given as the source filed them. Cut-off read from the data, not from the text of the source, unless noted: active = inhibition above about 30%; inactive = the rest.
# Assays:
# [1] = reducers of endogenous Her2 protein level, primary screen, SKBR3 breast tumor cells, AlphaScreen, ATP viability (AID 461;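 active = Her2 level under about 52% in both replicate screens, with viability over 70% of control, limit read from the data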;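 for Her2 level: lower value means less Her2 protein in the cells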;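 for viability: percent of carrier control wells set as 100% viability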); conditions: 18-24 h, measured here: SKBR3 viability, ATP luminescence, at 10 µM
# [2] = target: Receptor tyrosine-protein kinase erbB-2 (Homo sapiens) (UniProt P04626); assay: as above; conditions: 18-24 h, at 10 µM, stronger effect = lower value
# Chain of Receptor tyrosine-protein kinase erbB-2 (Homo sapiens) (P04626 whole entry, looked up): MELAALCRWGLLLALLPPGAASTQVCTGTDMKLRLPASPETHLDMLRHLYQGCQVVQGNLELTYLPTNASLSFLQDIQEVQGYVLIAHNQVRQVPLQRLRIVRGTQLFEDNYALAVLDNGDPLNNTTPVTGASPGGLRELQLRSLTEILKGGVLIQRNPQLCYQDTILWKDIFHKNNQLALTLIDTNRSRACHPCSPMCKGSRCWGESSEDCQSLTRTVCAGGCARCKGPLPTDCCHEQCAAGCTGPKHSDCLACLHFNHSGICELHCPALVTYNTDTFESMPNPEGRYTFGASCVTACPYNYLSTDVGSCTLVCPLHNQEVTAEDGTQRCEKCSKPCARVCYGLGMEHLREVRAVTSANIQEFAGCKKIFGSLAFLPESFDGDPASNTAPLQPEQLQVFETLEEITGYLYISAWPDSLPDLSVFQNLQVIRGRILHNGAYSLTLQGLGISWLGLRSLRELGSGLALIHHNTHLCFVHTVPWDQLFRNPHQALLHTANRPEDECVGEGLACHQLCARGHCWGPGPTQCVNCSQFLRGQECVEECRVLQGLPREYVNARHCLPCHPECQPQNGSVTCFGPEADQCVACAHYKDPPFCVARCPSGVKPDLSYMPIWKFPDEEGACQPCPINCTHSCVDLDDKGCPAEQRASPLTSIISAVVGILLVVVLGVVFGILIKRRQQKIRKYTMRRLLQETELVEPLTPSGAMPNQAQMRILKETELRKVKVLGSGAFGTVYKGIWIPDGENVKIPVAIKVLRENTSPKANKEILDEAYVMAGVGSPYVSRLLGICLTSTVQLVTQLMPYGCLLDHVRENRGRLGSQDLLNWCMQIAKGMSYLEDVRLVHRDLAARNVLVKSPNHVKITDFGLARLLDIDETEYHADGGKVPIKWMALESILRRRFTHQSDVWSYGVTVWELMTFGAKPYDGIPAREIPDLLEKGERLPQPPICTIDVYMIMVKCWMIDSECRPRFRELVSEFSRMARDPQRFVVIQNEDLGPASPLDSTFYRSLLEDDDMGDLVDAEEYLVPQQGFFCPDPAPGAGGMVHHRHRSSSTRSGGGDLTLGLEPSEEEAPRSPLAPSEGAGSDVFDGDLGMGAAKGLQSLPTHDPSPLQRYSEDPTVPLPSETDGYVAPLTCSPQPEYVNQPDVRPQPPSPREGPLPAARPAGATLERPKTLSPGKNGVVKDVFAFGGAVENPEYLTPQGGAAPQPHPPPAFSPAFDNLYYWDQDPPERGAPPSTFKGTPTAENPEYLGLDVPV
# [3] = SK-BR-3 cell growth inhibitors, pilot screen, 24 h, human (AID 572;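 active = viability at or below 10% of carrier control in both of two separate runs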;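 note: compound exposure lasted between 18 and 24 h rather than exactly 24 h; 100% = carrier-treated control wells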); conditions: SK-BR-3 viability, CellTiter-Glo luminescence, at 10 µM, stronger effect = lower value
# [4] = HUVEC growth inhibition – cell-based, human, primary screen (AID 575;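 active = viability at or below 30% in both replicate assays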;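 note: 100% = median of untreated cell wells with 0.1% DMSO on each plate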); conditions: HUVEC proliferation, CellTiter-Glo luminescence, 72 h; at 10 µM; stronger effect = lower value
# [5] = growth inhibitors of H69AR lung tumor, primary screen, human, duplicate replicates (AID 580;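 active = viability at or under a set limit in both replicates, limit being median viability minus 3 SD, cut at about 48% in these data, passing the limit was not always enough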;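 note: 100% = mean luminescence of untreated wells and 0% = no signal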); conditions: H69AR lung tumor cells viability, ATP luminescence, 72 h; at 10 µM; stronger effect = lower value
# [6] = reversal of MRP1-mediated doxorubicin resistance, pilot screen, H69AR cells, doxorubicin co-treatment (AID 601;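 active = viability loss from added drug above about 55%, and viability with drug at most 40%, in both replicates, limit read from the data, passing the limit was not always enough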); conditions: CellTiter-Glo, 72 h, at 10 µM; for differential viability (reversal): stronger effect = higher value
# [7] = 384-well plate pilot, post-Golgi transport modulator project, inhibition of yeast transport mutant growth (AID 636; in the data active = inhibition above about 31%); conditions: absorbance 615 nm, about 18 h, stronger effect = higher value
# [8] = growth suppression of yeast trafficking mutant, preliminary HTS, modulators of trafficking downstream of Golgi apparatus project, 1536-format plate, OD 615 nm (AID 637); conditions: yeast transport mutant growth, absorbance 615 nm, 18 h; stronger effect = higher value
# [9] = OD615 S. cerevisiae growth inhibition, permissive medium, pilot counter-assay, permissive growth control for S. cerevisiae lifespan shortening project (AID 705;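 active = growth inhibition above 25% in both replicates, a cutoff set 3 SD above the mean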); conditions: OD615, 24 h, at 10 µM, stronger effect = higher value
# [10] = Restrictive medium S. cerevisiae growth inhibition, OD615, pilot screen of yeast lifespan reduction project, restrictive growth control (AID 706;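 active = growth inhibition above a set limit, 3 SD over mean compound inhibition, in both replicates, cut at about 43% in these data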;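 note: modified DeaD lifespan yeast strain shifted to restrictive glucose medium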); conditions: OD615, 48 h, at 10 µM, stronger effect = higher value
# [11] = viability gain of MRP-1-high H69AR cells under doxorubicin, pilot screen, MRP-1 activator project, CellTiter-Glo, duplicate (AID 807;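 active = viability increase at or above a cutoff of the median across tested compounds plus 3 SD, cut at about 8.5% in these data, passing the limit was not always enough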;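 note: compound pretreatment 18-22 h then 72 h combined with doxorubicin; 0% = doxorubicin alone and 100% = vehicle without doxorubicin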); conditions: H69AR viability with doxorubicin, CellTiter-Glo luminescence; at 10 µM; stronger effect = higher value
# [12] = growth suppression of beta-catenin knockout HCT116, pilot screen, human colon tumor cells (AID 823;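 active = cell viability at or below a set limit in both duplicate runs, the limit being the all-compound median minus 4 SD, cut at about 23% in these data, passing the limit was not always enough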;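 note: 0% = wells killed by 20 µM Hyamine and 100% = untreated DMSO cell wells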); conditions: CellTiter-Glo, 60 h, at 10 µM, stronger effect = lower value
# [13] = growth suppression of PTEN-deleted HCT116, pilot screen, cell-based, HCT116 clonal line, CellTiter-Glo (AID 824;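 active = viability at or below 27.92% in each of two runs, the all-compound median minus 4 SD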;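 note: 0% = 20 µM Hyamine control and 100% = vehicle cell control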); conditions: 60 h, at 10 µM, stronger effect = lower value
# [14] = inhibitors of the yeast RAM network, pilot screen, dse1pr::URA3 reporter, 5-FOA selection (AID 869;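 active = inhibition over a set limit, the all-compound mean plus 3 SD, in both replicate runs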;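 note: 0% = DMSO wells with no growth and 100% = 10 µM 1-NA-PP1 with full growth; RAM network block rescues cells from 5-FOA so hits raise OD615 growth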); conditions: S. cerevisiae dse1pr::URA3 5-FOA growth, OD615, 2 d; at 10 µM; stronger effect = higher value; strain carries analog-sensitive mutant Cbk1 kinase
# [15] = RAM signaling pathway blockade in yeast – S. cerevisiae, Pdr1DBD-CYC8 efflux-inhibited sensitized strain, primary screen (AID 1298;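 active = RAM network inhibition above 8.4% in each of two replicates, 3 SD over the compound average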;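 note: 0% = DMSO untreated cells without growth and 100% = 10 µM 1-NA-PP1 full growth; higher means more yeast growth rescued from 5-FOA killing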); conditions: S. cerevisiae cbk1-as DSE1-URA3 strain, 5-FOA growth OD615, 2 d; at 50 µM; stronger effect = higher value
# [16] = H69AR cells + 2 uM doxorubicin, measured here: viability with 2 uM doxorubicin, stronger effect = lower value
# [17] = H69AR cells, compound alone cytotoxicity
Compound,viability [1] [%],Her2 level [2],viability [3],viability [4],viability [5],differential viability (reversal) ([6]; H69AR cells + 2 uM doxorubicin),"viability [6, 16] [%]","viability [6, 17] [%]",inhibition [7],inhibition [8],growth inhibition [9],growth inhibition [10],viability increase [11],viability [12],viability [13],inhibition [14],RAM network inhibition [15]
O=C(C1CCN(c2nnc(-n3cccc3)s2)CC1)N1CCOCC1,84,80% (inactive),84% (inactive),86.2% (inactive),87.5% (inactive),0.17% (inactive),87.3,87.5,-5.2% (inactive),-1.67% (inactive),-0.63% (inactive),-1.73% (inactive),0.27% (inactive),101% (inactive),96.7% (inactive),1.83% (inactive),6.37% (inactive)
CCOc1ccc(NC(=O)CCN2CCN(c3ccccc3)CC2)cc1,94.5,104% (inactive),94.5% (inactive),95.3% (inactive),82.5% (inactive),4% (inactive),78.5,82.5,-0.9% (inactive),3.17% (inactive),4.18% (inactive),-17.7% (inactive),-3.89% (inactive),90.4% (inactive),80.4% (inactive),0.545% (inactive),3.81% (inactive)
CCCSc1nnc2nc3c(nn12)c1ccccc1n3C,86,85.5% (inactive),86% (inactive),98.9% (inactive),89.3% (inactive),2.42% (inactive),86.9,89.3,-0.27% (inactive),7.21% (inactive),3.75% (inactive),2.38% (inactive),-4.48% (inactive),105% (inactive),97% (inactive),1.27% (inactive),0.96% (inactive)
Oc1ccccc1-c1nnc(COc2ccc(Cl)cc2Cl)o1,96,97.5% (inactive),96% (inactive),101% (inactive),63.3% (inactive),-12.9% (inactive),76.1,63.3,-8.8% (inactive),0.5% (inactive),-10.2% (inactive),-11.7% (inactive),-1.77% (inactive),92.3% (inactive),86.6% (inactive),1.82% (inactive),7.07% (inactive)
COC(=O)c1cn(C(=O)c2ccc(Br)o2)c2ccccc12,89,102% (inactive),89% (inactive),95.9% (inactive),88.3% (inactive),-1.34% (inactive),89.6,88.3,1.03% (inactive),-1.33% (inactive),4.04% (inactive),0.5% (inactive),0.03% (inactive),98.2% (inactive),102% (inactive),2.23% (inactive),4.65% (inactive)
CCC1CCCCN1CCNS(=O)(=O)c1ccc2c(c1)oc(=O)n2C (stereo not given),91.5,84.5% (inactive),91.5% (inactive),79.8% (inactive),85.2% (inactive),0.025% (inactive),85.1,85.2,-1.28% (inactive),0.67% (inactive),-0.855% (inactive),-5.11% (inactive),-2.8% (inactive),97.9% (inactive),95.1% (inactive),2.01% (inactive),-1.43% (inactive)
CCCCN(CCCC)CCn1cnc2c([nH]c3ccc(OC)cc32)c1=O,76,90.5% (inactive),76% (inactive),121% (inactive),80.2% (inactive),-12.8% (inactive),92.9,80.2,-1.67% (inactive),2.17% (inactive),-6.29% (inactive),3.9% (inactive),-3.78% (inactive),82.8% (inactive),86.2% (inactive),0.545% (inactive),2.03% (inactive)
Cc1cc(C)n2c(SCCN3C(=O)c4ccccc4C3=O)nnc2n1,90.5,95% (inactive),90.5% (inactive),111% (inactive),105% (inactive),11.1% (inactive),94,105,-0.51% (inactive),7.17% (inactive),-7.84% (inactive),-8.13% (inactive),-0.7% (inactive),102% (inactive),98.6% (inactive),2.08% (inactive),1.64% (inactive)
CCOC(=O)c1cc2c(=O)n3ccccc3nc2n(Cc2ccccc2)c1=N,77,75.5% (inactive),77% (inactive),84.2% (inactive),83.8% (inactive),-4.5% (inactive),88.3,83.8,-4.86% (inactive),-3.28% (inactive),-1.11% (inactive),-8.62% (inactive),-3.3% (inactive),77.1% (inactive),71.1% (inactive),2.4% (inactive),0.09% (inactive)
CCC1CCCCN1CCCNC(=O)CC1Oc2ccc(C)cc2NC1=O (stereo not given),110,97.5% (inactive),110% (inactive),74.3% (inactive),89.1% (inactive),-3.82% (inactive),92.9,89.1,-2.27% (inactive),-0.49% (inactive),2.28% (inactive),0.165% (inactive),-3.12% (inactive),95% (inactive),91.1% (inactive),1.57% (inactive),2.53% (inactive)
